Targets with a hit are over-represented here; the source holds about 7,900 in all. About 0.6% of all pairs of compound and target were hits.
What follows are targets tested with O=C(O)c1ccc2c(c1)nc(Nc1cccc(Cl)c1)c1ccncc12 [silmitasertib] (assay: log2 fold change, soluble protein after heating vs DMSO (PISA); higher = thermal stabilisation; K562 cells, 10 uM, 30 min; active = over 0.2 and 3.5 SD of the protein, either way, in both replicates (recomputed)).
Method in brief: (§1)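 K562 cells at 2×10^6 cells/mL were treated with 10 μM compound for 30 min. Aliquots were heated for 3 min across 48°C-58°C, pooled, and extracted in PBS with 0.5% NP-40 at 4°C; soluble protein was the supernatant after 21,000xg for 90 min. Soluble protein was quantified by TMTpro 16plex LC-MS/MS with channel sums equalised, and reported as log2 fold change in thermal stability against DMSO controls, with values from duplicates.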

Sequence of UniProt O00418 (O00418 whole entry, looked up): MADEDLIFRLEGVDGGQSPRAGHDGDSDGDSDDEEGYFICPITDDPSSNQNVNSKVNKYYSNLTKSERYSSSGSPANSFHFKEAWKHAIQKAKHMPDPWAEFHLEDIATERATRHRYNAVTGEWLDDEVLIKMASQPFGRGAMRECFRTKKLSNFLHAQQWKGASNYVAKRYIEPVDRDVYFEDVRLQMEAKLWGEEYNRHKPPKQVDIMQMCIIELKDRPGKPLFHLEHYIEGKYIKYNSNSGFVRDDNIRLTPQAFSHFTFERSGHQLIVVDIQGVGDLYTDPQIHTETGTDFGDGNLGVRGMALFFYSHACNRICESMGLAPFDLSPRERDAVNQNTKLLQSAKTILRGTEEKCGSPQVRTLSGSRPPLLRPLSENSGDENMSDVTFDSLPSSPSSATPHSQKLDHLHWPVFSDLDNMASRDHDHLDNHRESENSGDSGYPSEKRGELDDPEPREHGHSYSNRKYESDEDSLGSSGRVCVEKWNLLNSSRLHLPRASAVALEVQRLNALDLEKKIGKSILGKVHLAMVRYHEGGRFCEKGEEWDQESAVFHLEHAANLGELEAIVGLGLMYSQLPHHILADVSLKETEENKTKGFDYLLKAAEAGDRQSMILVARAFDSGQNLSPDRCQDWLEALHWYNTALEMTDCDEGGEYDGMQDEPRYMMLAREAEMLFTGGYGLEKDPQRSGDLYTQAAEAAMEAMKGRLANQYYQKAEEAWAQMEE
Sequence of UniProt Q8N612 (Q8N612 whole entry, looked up): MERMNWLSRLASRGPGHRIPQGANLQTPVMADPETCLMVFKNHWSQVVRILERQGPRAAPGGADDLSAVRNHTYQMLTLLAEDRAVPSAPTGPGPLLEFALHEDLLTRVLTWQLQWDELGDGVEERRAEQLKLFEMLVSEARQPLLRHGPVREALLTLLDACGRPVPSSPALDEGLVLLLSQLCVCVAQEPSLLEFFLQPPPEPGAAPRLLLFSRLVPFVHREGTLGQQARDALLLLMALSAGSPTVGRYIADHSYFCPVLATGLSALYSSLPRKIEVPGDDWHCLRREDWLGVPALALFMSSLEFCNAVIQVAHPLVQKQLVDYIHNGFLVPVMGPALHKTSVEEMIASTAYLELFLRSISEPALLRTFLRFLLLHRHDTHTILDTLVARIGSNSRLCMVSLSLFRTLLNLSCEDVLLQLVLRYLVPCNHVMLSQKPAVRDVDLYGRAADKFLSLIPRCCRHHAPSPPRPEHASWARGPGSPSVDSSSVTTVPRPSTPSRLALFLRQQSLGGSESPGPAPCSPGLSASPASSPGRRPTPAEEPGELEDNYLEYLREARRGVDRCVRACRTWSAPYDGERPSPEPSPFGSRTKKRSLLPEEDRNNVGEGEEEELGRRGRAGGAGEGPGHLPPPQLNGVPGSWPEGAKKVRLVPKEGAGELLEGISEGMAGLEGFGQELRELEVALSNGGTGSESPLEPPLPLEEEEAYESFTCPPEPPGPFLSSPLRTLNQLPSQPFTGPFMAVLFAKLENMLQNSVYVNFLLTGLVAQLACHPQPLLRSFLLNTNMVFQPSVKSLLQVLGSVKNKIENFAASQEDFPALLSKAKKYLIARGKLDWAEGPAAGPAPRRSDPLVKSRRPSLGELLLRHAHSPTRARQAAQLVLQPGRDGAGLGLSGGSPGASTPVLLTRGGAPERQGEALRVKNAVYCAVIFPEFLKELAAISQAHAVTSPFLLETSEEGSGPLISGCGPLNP
Sequence of UniProt Q9NZJ5 (Q9NZJ5 whole entry, looked up): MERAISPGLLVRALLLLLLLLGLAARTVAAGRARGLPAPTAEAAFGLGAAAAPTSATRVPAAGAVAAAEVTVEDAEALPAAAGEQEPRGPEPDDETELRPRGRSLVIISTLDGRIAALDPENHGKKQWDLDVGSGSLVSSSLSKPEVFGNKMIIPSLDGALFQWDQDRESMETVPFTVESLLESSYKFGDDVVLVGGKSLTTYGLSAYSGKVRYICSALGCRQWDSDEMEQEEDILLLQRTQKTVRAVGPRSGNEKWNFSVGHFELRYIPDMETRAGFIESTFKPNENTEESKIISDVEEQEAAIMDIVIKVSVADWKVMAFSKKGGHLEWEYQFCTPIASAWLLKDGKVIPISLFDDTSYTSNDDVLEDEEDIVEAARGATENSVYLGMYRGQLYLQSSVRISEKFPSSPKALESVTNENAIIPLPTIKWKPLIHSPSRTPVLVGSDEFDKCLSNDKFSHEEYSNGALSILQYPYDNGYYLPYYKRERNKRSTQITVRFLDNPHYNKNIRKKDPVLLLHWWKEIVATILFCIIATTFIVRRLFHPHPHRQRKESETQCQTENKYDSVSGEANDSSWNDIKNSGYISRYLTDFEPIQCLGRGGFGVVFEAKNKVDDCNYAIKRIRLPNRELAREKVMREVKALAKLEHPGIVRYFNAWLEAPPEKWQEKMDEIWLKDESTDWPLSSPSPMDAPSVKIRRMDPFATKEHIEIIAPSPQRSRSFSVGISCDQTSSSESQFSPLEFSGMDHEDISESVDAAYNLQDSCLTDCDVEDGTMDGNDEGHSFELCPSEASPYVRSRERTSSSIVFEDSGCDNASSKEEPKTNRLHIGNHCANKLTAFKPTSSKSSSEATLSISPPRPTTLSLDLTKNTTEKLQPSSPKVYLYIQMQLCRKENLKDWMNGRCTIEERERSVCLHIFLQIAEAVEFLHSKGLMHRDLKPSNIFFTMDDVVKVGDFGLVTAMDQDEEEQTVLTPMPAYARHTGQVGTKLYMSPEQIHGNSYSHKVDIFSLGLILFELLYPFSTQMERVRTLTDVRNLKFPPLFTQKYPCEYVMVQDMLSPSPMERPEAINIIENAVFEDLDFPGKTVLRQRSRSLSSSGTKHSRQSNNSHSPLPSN
Sequence of UniProt Q6P3W2 (Q6P3W2 whole entry, looked up): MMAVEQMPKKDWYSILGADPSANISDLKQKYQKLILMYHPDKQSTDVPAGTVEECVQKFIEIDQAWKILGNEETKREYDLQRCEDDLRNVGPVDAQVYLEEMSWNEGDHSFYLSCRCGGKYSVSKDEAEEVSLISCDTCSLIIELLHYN
Sequence of UniProt Q9NQZ7 (Q9NQZ7 whole entry, looked up): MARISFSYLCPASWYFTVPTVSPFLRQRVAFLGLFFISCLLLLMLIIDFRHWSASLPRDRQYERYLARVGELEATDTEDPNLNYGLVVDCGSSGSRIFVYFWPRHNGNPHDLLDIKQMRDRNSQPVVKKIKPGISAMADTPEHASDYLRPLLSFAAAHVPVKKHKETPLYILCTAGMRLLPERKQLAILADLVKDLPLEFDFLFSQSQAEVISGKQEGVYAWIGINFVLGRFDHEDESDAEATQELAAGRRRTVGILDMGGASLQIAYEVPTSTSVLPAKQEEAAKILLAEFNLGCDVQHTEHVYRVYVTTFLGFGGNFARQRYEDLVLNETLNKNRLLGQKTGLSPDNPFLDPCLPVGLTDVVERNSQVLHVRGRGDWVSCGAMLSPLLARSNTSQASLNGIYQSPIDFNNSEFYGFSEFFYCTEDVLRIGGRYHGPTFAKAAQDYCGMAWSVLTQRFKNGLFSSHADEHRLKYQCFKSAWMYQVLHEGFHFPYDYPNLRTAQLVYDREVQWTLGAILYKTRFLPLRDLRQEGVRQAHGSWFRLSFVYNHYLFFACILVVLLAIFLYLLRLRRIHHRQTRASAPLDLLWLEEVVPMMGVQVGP
Sequence of UniProt Q3B7T1 (Q3B7T1 whole entry, looked up): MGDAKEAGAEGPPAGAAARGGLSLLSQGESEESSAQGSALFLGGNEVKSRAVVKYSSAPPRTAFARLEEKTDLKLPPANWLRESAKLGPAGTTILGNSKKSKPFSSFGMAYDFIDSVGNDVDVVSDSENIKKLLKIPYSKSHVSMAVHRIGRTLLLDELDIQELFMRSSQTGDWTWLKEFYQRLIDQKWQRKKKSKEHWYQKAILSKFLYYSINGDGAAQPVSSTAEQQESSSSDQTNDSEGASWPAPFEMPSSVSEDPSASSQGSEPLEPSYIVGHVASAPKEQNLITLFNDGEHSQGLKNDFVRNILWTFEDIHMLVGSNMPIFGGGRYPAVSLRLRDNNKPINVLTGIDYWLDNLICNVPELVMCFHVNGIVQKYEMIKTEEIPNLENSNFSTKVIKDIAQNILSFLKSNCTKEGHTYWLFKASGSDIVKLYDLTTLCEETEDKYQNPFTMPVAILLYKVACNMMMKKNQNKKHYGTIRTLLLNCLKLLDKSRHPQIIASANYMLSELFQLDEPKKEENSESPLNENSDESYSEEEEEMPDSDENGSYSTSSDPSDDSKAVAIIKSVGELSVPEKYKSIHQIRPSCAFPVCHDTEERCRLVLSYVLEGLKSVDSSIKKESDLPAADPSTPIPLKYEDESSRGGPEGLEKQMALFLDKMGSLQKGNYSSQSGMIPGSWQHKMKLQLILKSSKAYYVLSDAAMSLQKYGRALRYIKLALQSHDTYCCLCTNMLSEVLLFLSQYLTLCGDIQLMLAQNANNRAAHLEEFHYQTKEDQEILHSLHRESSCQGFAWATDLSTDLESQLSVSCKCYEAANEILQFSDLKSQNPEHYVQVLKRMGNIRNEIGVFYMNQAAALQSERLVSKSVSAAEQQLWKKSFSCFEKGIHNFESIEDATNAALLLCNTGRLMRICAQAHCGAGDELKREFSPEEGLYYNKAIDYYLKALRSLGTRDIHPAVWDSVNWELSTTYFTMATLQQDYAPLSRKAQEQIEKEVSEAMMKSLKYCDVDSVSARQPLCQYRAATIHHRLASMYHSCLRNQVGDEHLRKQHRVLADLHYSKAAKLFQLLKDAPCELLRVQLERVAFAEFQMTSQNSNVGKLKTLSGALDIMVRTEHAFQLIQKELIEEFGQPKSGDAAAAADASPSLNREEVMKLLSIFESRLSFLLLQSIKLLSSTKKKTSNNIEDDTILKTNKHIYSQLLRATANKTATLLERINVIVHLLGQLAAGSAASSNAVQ
Sequence of UniProt Q9Y6B2 (Q9Y6B2 whole entry, looked up): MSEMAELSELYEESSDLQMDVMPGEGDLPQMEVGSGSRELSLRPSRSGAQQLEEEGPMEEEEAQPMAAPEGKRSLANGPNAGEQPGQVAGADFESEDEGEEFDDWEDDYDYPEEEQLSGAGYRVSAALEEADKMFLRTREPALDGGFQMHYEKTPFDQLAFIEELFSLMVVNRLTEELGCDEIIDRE

log2 fold change, inactive:
EDRF1 (UniProt Q3B7T1) -0.031
DDX46, A0A0C4DG89 -0.288
DNAJC24 (UniProt Q6P3W2) 0.052
FAM160A2 isoform 2 (UniProt Q8N612) 0.057
CYP24A1 (UniProt Q07973) 0.099
DNAH5 (UniProt Q8TE73) 0.001
DERPC (UniProt P0CG12) -0.024
ENTPD7 (UniProt Q9NQZ7) -0.357
DOP1A (UniProt Q5JWR5) -0.056
EIF2AK3 (UniProt Q9NZJ5) -0.085
EEF2K (UniProt O00418) 0.216
EHBP1 (UniProt Q8NDI1) 0.087
DCAF4 (UniProt Q8WV16) 0.066
ELMO1 (UniProt Q92556) 0.04
EID1 (UniProt Q9Y6B2) -0.156
DOLPP1 (UniProt Q86YN1) 0.008
DNM2 isoform 4 (UniProt P50570) 0.116
EPHB4 (UniProt P54760) 0.18
DNAH10 (UniProt Q8IVF4) -0.101
DCAF12 (UniProt Q5T6F0) 0.051
EEF1D isoform 3 (UniProt P29692) -0.401

Each target was assayed with O=C1NC(=O)C(c2cnc3ccccn23)=C1c1cn2c3c(cc(F)cc13)CN(C(=O)N1CCCCC1)CC2 in the same assay as above.
Method in brief: as §1

log2 fold change, inactive:
DDB1 isoform 2 (UniProt Q16531) -0.09
EPHX2 (UniProt E5RI53) -0.058
EDRF1 (UniProt Q3B7T1) -0.057
DDX46, A0A0C4DG89 -0.148
DNAJC24 (UniProt Q6P3W2) -0.059
DNAL1 (UniProt Q4LDG9) -0.26
FAM160A2 isoform 2 (UniProt Q8N612) 0.026
DNAH5 (UniProt Q8TE73) 0.014
FAM135A (UniProt Q9P2D6) -0.088
ENTPD7 (UniProt Q9NQZ7) -0.098
DOP1A (UniProt Q5JWR5) 0
EIF2AK3 (UniProt Q9NZJ5) 0.127
EEF2K (UniProt O00418) 0.178
DCAF4 (UniProt Q8WV16) -0.096
FAM117B (UniProt Q6P1L5) -0.144
DLK1 (UniProt P80370) -0.109
ELF1 (UniProt P32519) -0.075
ERF (UniProt P50548) -0.273
ELMO1 (UniProt Q92556) -0.104
EID1 (UniProt Q9Y6B2) -0.652
DNM2 isoform 4 (UniProt P50570) 0.19
DNAH10 (UniProt Q8IVF4) -0.102
ELOVL7 (UniProt A1L3X0) -0.09

Reference: the supplement of paper PMC10849652
